Only some compounds are listed: those with a hit (about 3% of all), similar ones and a draw of the others.
INS promoter inh: TRM-6 insulin promoter activity inhibition; TRM-6 cells (human fetal islet line), insulin promoter-eGFP reporter, imaging; reporter expression induced with tamoxifen; inhibition, % at 2 µM; 130,000 compounds, 0.9% hits;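 active means inhibition above the mean plus 3 SD, with well images judged a real hit on visual review, cut at about 60% in these data, passing the limit was not always enough; inconclusive means inhibition over the cutoff but images rejected on review; inactive means inhibition not above the cutoff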
Measles CPE: protection of cells from measles virus; protection (pct of control), % at 4 µM; 140,000 compounds, 1.5% hits; Measles virus-infected cells, CPE protection, absorbance; in the data active means protection mostly above about 24%, no sharp cut-off; inactive means mostly below about 26%
SDO1 yeast rescue: restores growth of sdo1-depleted yeast; S. cerevisiae sdo1-depleted JHY4D growth rescue, OD600 30 h; active compounds read high; pdr5 snq2 efflux-pump mutant strain; z-score at 10 µM; 140,000 compounds, 0.21% hits; AID 817;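 active means z-score above 3 at both the 24 hr and the 30 hr optical density reads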;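 further: z-score against mean and SD of all compound wells on the same plate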
ROMK primary: modulators of human ROMK potassium channel. Tet-inducible ROMK, thallium flux fluorescence; actives lie on both sides. B-score at 10 µM. 130,000 compounds, 2% hits;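 active means signal ratio slope over the read window, or its plate-corrected B-score, at least 3 SD from the plate mean, either direction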;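 further: B-score of the F/F0 ratio slope over 7 to 12 s after thallium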
Target sequence (P48048 whole entry, looked up): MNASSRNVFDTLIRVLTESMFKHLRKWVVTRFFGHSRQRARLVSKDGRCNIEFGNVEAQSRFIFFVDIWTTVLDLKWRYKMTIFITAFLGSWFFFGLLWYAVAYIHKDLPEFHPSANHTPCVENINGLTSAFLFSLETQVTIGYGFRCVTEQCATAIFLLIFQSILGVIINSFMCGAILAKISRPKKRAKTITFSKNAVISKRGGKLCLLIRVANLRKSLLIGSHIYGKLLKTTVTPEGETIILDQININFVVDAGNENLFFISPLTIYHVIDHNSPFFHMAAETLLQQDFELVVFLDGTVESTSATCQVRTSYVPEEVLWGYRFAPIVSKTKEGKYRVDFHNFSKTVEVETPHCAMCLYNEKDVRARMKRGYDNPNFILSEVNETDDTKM
Starred values were filed as active, the others as inactive.

What do the screens show for `O=C(NCCOc1ccccc1F)c1cc(F)c(F)cc1Cl`?
INS promoter inh: -44; Measles CPE: 33*; SDO1 yeast rescue: 0.49; ROMK primary: 0.078

How did Nc1ccc(-c2cnc(-c3ccc(N)cc3)nc2)cc1 do in these assays?
INS promoter inh: -21; Measles CPE: 69*; SDO1 yeast rescue: 0.35; ROMK primary: -0.22

What do the screens show for `Cc1c(NC(=S)N/N=C\c2ccccc2O)c(=O)n(-c2ccccc2)n1C`?
Measles CPE: 55*; SDO1 yeast rescue: 0.1; ROMK primary: 0.44

How did COc1ccc(C2OC(=O)CC2C(=O)NCc2ccc(C)cc2)cc1OC (configuration not stated) do in these assays?
INS promoter inh: 7

How did Cc1ccc(Oc2cc(C)nc(-c3ccccc3O)n2)cc1 do in these assays?
Measles CPE: 12; SDO1 yeast rescue: -1.9; ROMK primary: 0.23

What do the screens show for `Cn1c(=O)c2c(nc(N3CCN(c4ccccc4)CC3)n2CCCc2ccccc2)n(C)c1=O`?
INS promoter inh: 23; Measles CPE: 11; SDO1 yeast rescue: -0.8

How did CCCCc1c(O)nc(SCC(=O)Nc2ccc3c(c2)CCC3)[nH]c1=O do in these assays?
Measles CPE: 49*; SDO1 yeast rescue: -0.41; ROMK primary: -1.1

How did CN(C)CCCN=C(NO)c1ccc(Cl)cc1Cl do in these assays?
ROMK primary: 0.17

What do the screens show for `COc1cc(C)c(S(=O)(=O)NC2CC(C)(C)NC(C)(C)C2)cc1C`?
INS promoter inh: 32; Measles CPE: 9; SDO1 yeast rescue: 0.41; ROMK primary: -1.8

What do the screens show for `Cc1cc2c(c(N)n1)c(=O)oc1ccccc12`?
Measles CPE: 5; SDO1 yeast rescue: 0.48; ROMK primary: -0.45

What do the screens show for `CNS(=O)(=O)c1cccc(C(=O)NCC(c2cccs2)N(C)C)c1` (configuration not stated)?
INS promoter inh: 73*; Measles CPE: 10; SDO1 yeast rescue: 0.35; ROMK primary: 0.87

Results for O=C(O)c1ccc(N/N=C/c2ccc(-c3cc(Cl)ccc3Cl)o2)cc1 ?
ROMK primary: 0.92

How did O=C(OCc1ccc(F)cc1)c1ccc2ccccc2n1 do in these assays?
INS promoter inh: -25; ROMK primary: -0.01

Results for Cc1cc2nnc(SCC(=O)N3C(C)CCCC3C)n2c(N)n1 (configuration not stated) ?
Measles CPE: 19; SDO1 yeast rescue: 0.53

What do the screens show for `COc1cc(/C=N/NC(=O)c2ccncc2)ccc1OC(=O)c1ccc([N+](=O)[O-])cc1`?
INS promoter inh: 100*; Measles CPE: 16; SDO1 yeast rescue: 0.42; ROMK primary: 0.64

What do the screens show for `COc1ccccc1/C=C/CN1CCCC(CCC(=O)NCc2ccc(F)c(F)c2)C1` (configuration not stated)?
ROMK primary: -1.8

What do the screens show for `Cc1ccccc1NCc1nnc2n1CCCCC2`?
ROMK primary: -0.46

Results for CCOc1ccc(C(=O)NCC(=O)OCC(=O)N2CCCCC2)cc1 ?
INS promoter inh: -8; Measles CPE: 59; SDO1 yeast rescue: -0.34; ROMK primary: 0.95*

How did O=C(NCC(c1cccs1)N1CCOCC1)c1ccccc1NS(=O)(=O)c1cccc([N+](=O)[O-])c1 (configuration not stated) do in these assays?
Measles CPE: 32*; SDO1 yeast rescue: 0.1

Results for COc1ccc(-n2c(SCC(=O)NCc3ccco3)nc3c([nH]c4ccccc43)c2=O)cc1 ?
Measles CPE: 18; SDO1 yeast rescue: 0.2

Results for O=C(NCc1ccco1)C(=O)NCC1OCCN1S(=O)(=O)c1ccc(F)cc1 (configuration not stated) ?
INS promoter inh: -14; Measles CPE: 50*; SDO1 yeast rescue: 0.24; ROMK primary: -1.4

What do the screens show for `FC(F)(F)c1ccc(Cl)c(NC(=S)NC2CC2)c1`?
Measles CPE: 9; SDO1 yeast rescue: -0.65; ROMK primary: -0.21

Results for CCOc1ccc(-c2cc(N)n(S(=O)(=O)c3cccc4nsnc34)n2)cc1 ?
ROMK primary: -0.2

How did COc1cccc(C(=O)OCC(=O)NCCc2ccccc2)c1OC do in these assays?
INS promoter inh: -5; ROMK primary: 0.02

How did Cc1ccc(C(=O)NCc2n[nH]c(=S)n2-c2ccccc2)cc1[N+](=O)[O-] do in these assays?
INS promoter inh: -8

What do the screens show for `CC(=O)OCC1=C(C(=O)O)N2C(=O)C(NC(=O)CCn3nc(C(F)(F)F)c(Br)c3C3CC3)C2SC1` (configuration not stated)?
ROMK primary: 0.23

Results for COc1ccc(OC)c(-n2c(SCC(=O)N3CCc4ccccc43)nc3c(c2=O)SCC3)c1 ?
INS promoter inh: 70*; Measles CPE: 3; SDO1 yeast rescue: -1

How did O=C(CCc1ccccc1)Nc1ccc(NC(=O)c2ccco2)nc1 do in these assays?
Measles CPE: 25*; SDO1 yeast rescue: -0.36; ROMK primary: 0.23

What do the screens show for `Cc1cccc(C(=O)NCCN2CCOCC2)c1[N+](=O)[O-]`?
INS promoter inh: 22; Measles CPE: 6; SDO1 yeast rescue: -0.45; ROMK primary: -0.063

How did COC(=O)C1=C2SC(C)C(=O)N2C(N)=C(C#N)C1c1cc(OC)c(OC)c(OC)c1 (configuration not stated) do in these assays?
Measles CPE: 9; SDO1 yeast rescue: 0.64

What do the screens show for `CCCCC(=O)Nc1ccccc1C(=O)N1CCOCC1`?
INS promoter inh: 71*; Measles CPE: 37*; SDO1 yeast rescue: 1.1; ROMK primary: -0.32

How did c1ccc(-c2ncnc3cc4n(c23)CCC4)cc1 do in these assays?
INS promoter inh: 50; Measles CPE: 2; SDO1 yeast rescue: 0.23; ROMK primary: -0.64

What do the screens show for `O=C(c1ccc(F)cc1)C1CCN(S(=O)(=O)c2ccccc2)CC1`?
INS promoter inh: -29; ROMK primary: -1.2

What do the screens show for `Cc1ccc(-c2cccc(C(=O)NCc3ccccc3)n2)c2ccccc12`?
INS promoter inh: 48; Measles CPE: 7; SDO1 yeast rescue: -0.18; ROMK primary: -0.57

How did CCn1cnc2sc(C(=O)N(Cc3ccc(N(C)C)cc3)Cc3ccco3)c(C)c2c1=O do in these assays?
INS promoter inh: -12; Measles CPE: 55*; SDO1 yeast rescue: -0.78; ROMK primary: -0.53

What do the screens show for `CCn1c(SCC(=O)Nc2cc(C)on2)nnc1-c1ccco1`?
INS promoter inh: 14; Measles CPE: 35*; SDO1 yeast rescue: 0.09; ROMK primary: 0.41

Results for CC(=O)Nc1ccc(Oc2cc(NC(C)=O)cc([N+](=O)[O-])c2)cc1 ?
ROMK primary: -0.17

What do the screens show for `Cc1nc2ncnn2c(C)c1CCC(=O)NC(C)c1ccc2c(c1)OCCO2` (configuration not stated)?
INS promoter inh: -23; Measles CPE: 9; SDO1 yeast rescue: 1.1

How did Nc1ccc(-n2nnnc2CN2CCOCC2)cc1 do in these assays?
INS promoter inh: 38; Measles CPE: 43*; SDO1 yeast rescue: -0.02

What do the screens show for `CCCc1noc2c1C(c1ccoc1)C(C#N)=C(N)N2` (configuration not stated)?
Measles CPE: 13; SDO1 yeast rescue: -0.34; ROMK primary: -2.6*

Results for Cc1cccc(C)c1NC(=O)COC(=O)Cc1ccsc1 ?
INS promoter inh: 67*; Measles CPE: 4; SDO1 yeast rescue: 0.92; ROMK primary: -0.07

What do the screens show for `Cc1ccccc1OCc1nc(-c2ccc(NC(=O)c3ccco3)cc2)no1`?
INS promoter inh: 59; Measles CPE: 71*; SDO1 yeast rescue: -1.6; ROMK primary: 0.12

Results for CCOC(=O)Cc1c(C)nc2cc(C)nn2c1C ?
INS promoter inh: 23; Measles CPE: 2; SDO1 yeast rescue: 0.82

High-throughput results deposited in PubChem by several laboratories.
